Measurements: PMC4336329 (PLoS ONE, 2015)
In all, about 310,000 compounds went through this assay and about 14,000 (4.5%) showed an effect of 50% or more. The effect is printed as a negative number. This is one part of a sample in which strong results are shown more often than they occur.

Molecular target: human ether-à-go-go-related gene (hERG) potassium channel (human, UniProt Q12809)
Test: primary screen, population patch clamp on CHO cells stably expressing hERG; higher = less effect of the substance
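Also: peak tail current of the secondary pulse compared with the same well before compound.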

Chain of human ether-à-go-go-related gene (hERG) potassium channel (Q12809 whole entry, looked up): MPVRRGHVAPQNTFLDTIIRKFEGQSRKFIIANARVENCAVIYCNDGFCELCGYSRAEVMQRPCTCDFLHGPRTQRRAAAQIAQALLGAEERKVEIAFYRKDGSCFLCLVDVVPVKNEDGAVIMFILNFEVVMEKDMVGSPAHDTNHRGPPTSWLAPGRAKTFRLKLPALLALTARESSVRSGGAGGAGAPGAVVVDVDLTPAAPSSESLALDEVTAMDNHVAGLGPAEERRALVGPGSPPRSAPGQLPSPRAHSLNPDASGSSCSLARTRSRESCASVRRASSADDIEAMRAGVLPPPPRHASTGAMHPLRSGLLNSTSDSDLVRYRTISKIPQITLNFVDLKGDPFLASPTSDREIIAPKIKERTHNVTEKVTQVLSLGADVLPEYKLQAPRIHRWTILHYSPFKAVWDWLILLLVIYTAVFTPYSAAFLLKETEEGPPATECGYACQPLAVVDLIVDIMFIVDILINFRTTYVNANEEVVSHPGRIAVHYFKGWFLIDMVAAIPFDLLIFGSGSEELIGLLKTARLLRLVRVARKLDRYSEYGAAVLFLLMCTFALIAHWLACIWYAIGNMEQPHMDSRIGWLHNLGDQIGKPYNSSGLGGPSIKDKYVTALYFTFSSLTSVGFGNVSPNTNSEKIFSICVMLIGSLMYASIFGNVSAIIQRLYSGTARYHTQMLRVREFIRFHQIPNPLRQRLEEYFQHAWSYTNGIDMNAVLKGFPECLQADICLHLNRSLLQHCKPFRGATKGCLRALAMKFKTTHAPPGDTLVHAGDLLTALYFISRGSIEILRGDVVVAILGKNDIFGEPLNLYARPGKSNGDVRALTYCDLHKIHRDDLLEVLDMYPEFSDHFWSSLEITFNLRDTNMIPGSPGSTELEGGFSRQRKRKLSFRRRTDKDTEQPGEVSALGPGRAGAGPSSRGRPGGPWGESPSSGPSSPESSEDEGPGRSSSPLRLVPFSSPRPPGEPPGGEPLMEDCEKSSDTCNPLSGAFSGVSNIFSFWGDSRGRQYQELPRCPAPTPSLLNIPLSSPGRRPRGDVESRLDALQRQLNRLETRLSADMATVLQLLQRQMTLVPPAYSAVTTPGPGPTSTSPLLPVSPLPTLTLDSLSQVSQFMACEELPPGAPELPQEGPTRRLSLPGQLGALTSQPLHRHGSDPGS

Point of comparison: CCN(CC)C(=O)CC(c1ccc(OC)cc1)c1c(O)cc(OC)cc1OC (centres unmarked), “hERG current change (%, negative = inhibition) at 10uM” value -1.57%. Against it:
- O=C(Nc1ccc2c(c1)CCC2)c1ccccc1 — higher, 9.66%
- Cc1cccc(C2c3[nH]c4ccccc4c3CCN2C(=O)c2ocnc2C)n1 (centres unmarked) — lower, -10.5%
- Cc1ncoc1C(=O)N1CCc2c([nH]c3ccccc23)C1C(C)(C)C (centres unmarked) — lower, -65.3%
- Cc1ncoc1C(=O)N1CCc2c([nH]c3ccccc23)C1C1CCCCC1 (centres unmarked) — higher, 1.89%
- COc1ccc(CNC(=O)C(C)n2ccc3cc(S(=O)(=O)N4CCCCCC4)ccc32)cc1 (centres unmarked) — higher, 1.82%
- CCN(CC)CCC(c1ccc(N(C)C)cc1)c1c(O)cc(OC)cc1OC (centres unmarked) — higher, -0.431%
- CCN(CC)C(=O)CC(c1ccc2c(c1)OCO2)c1c(O)cc(OC)cc1OC (centres unmarked) — lower, -2.77%
- CCN(CC)CCC(c1ccc2c(c1)OCO2)c1c(O)cc(OC)cc1OC (centres unmarked) — lower, -73.4%
- CCN(CC)CCC(c1ccc(OC)cc1)c1c(O)cc(OC)cc1OC (centres unmarked) — lower, -66.4%
- CCN(CC)CCC(c1ccc2c(c1)OCO2)c1c(OC)cc(OC)c2ccc(=O)oc12 (centres unmarked) — lower, -46.2%
- CC(C)CC(C(=O)OCC(=O)c1c(N)n(C)c(=O)n(C)c1=O)N1C(=O)c2ccccc2C1=O (centres unmarked) — lower, -27%
- COCCNC(=S)N1CCC(C(=O)c2ccc3c(c2)OCCO3)CC1 — higher, 32.7%
- Cc1ccc(F)cc1CNC(=O)c1cc(COc2ccc3ncccc3c2)on1 — higher, 5.04%
- CCn1c(=O)c2c(cnn2C)c2ccccc21 — higher, 2.58%
- Brc1ccc(-c2c(-c3ccsc3)sc3ccccc23)cn1 — higher, 14.1%
- Cc1ccc(-c2nc(CS(=O)CC(=O)NCCN3CCCC3)c(C)o2)cc1 (centres unmarked) — lower, -5.74%
- CC(C)c1ccc(-c2csc(NC(=O)c3cccs3)c2C(=O)O)cc1 — higher, 18.3%
- Cn1c(SCC(=O)NCc2ccco2)nc2ccccc2c1=O — lower, -23.6%
- O=C(CSc1nc2ccccc2c(=O)n1Cc1ccco1)NCc1ccco1 — lower, -65.4%
- COCCNC(=O)CSc1nc2cc3c(cc2c(=O)n1Cc1ccco1)OCO3 — lower, -27.4%
- O=C(CSc1nc2ccccc2c(=O)n1Cc1ccccc1)NCc1ccco1 — lower, -39.6%
- COCCNC(=O)CSc1nc2cc(OC)c(OC)cc2c(=O)n1Cc1ccco1 — lower, -61.2%
- Cc1ccccc1-n1c(SCC(=O)NCc2cccs2)nc2ccccc2c1=O — lower, -17.4%
- O=C(CSc1nc2ccccc2c(=O)n1Cc1ccco1)NCc1ccccc1 — lower, -29.3%
- O=C(CSc1nc2ccccc2c(=O)n1Cc1ccc(Cl)cc1)NCc1cccs1 — lower, -52.5%
- O=C(CSc1nc2ccsc2c(=O)n1Cc1ccc(C(=O)O)cc1)NCc1ccco1 — higher, 2.08%
- COc1cc2nc(SCC(=O)NCCc3ccccc3)n(Cc3ccco3)c(=O)c2cc1OC — lower, -43.3%
- O=C(CSc1nc2ccccc2c(=O)n1Cc1ccc(C(=O)NC2CC2)cc1)NCc1ccco1 — lower, -51.5%
- O=C(CSc1nc2ccccc2c(=O)n1Cc1ccc(F)cc1)NCc1cccs1 — lower, -14%
- Cc1cc(C(=O)N2CCCC(CCC(=O)N3CCN(c4ccccn4)CC3)C2)c(C)o1 (centres unmarked) — lower, -9.16%
- COc1cccc(Cn2c(=S)[nH]c3ccc(N4CCOCC4)cc3c2=O)c1 — lower, -8.19%
- CCOC(=O)C1CCCN(C(=O)Cn2cnc3c2c(=O)n(C)c(=O)n3C)C1 (centres unmarked) — higher, 20.3%
- O=C(C1CCCC1)N1CCN=C1SCc1cccc([N+](=O)[O-])c1 — lower, -19.3%
- Cc1ccc2nc(NCc3ccc(F)cc3)c3nncn3c2c1 — higher, 2.23%
- COc1ccc(C2N(Cc3ccccc3)CCN2Cc2ccccc2)cc1[N+](=O)[O-] — lower, -29.9%
- CCC(Sc1nc2cc3c(cc2c(=O)n1Cc1ccco1)OCO3)C(=O)NCCOC (centres unmarked) — lower, -63.6%
- C=CCn1c(SCC(=O)NCc2ccco2)nc2ccccc2c1=O — lower, -50.3%
- O=C(CSc1nc2ccccc2c(=O)n1Cc1ccco1)Nc1cccc(O)c1 — higher, 3.9%
- CCn1c(SCC(=O)NCc2ccco2)nc2ccccc2c1=O — lower, -34.4%
- CN(Cc1ccccc1)C(=O)CSc1nc2ccccc2c(=O)n1Cc1ccco1 — lower, -3.56%
- Cc1ccc(NC(=O)CN(C)C(=O)CSc2nc3ccccc3c(=O)n2Cc2ccco2)cc1 — lower, -71.1%
- O=C(CSc1nc2ccccc2c(=O)n1Cc1ccco1)NCCN1C(=O)CSC1=O — lower, -61.4%
- Cn1c(SCC(=O)NCCN2C(=O)CSC2=O)nc2ccccc2c1=O — lower, -2.05%
- CCC(Sc1nc2cc(OC)c(OC)cc2c(=O)n1Cc1ccco1)C(=O)NCCOC (centres unmarked) — lower, -28.2%
- Cc1ccc(CSc2nc3ccccc3c(=O)n2Cc2ccco2)cc1 — higher, 8.42%
- O=C(CSc1nc2ccccc2c(=O)n1-c1ccccc1)NCc1ccco1 — lower, -15.1%
- CCc1ccccc1NC(=O)C(CC)Sc1nc2cc3c(cc2c(=O)n1Cc1ccco1)OCO3 (centres unmarked) — higher, 17.1%
- CCOc1ccc(C(=O)Nc2ccc(S(=O)(=O)Nc3cc(C)on3)cc2)cc1 — lower, -9.73%
- O=C(CSc1nnc(COc2ccccc2)n1Cc1ccco1)c1ccc(F)cc1 — lower, -21.1%
- Cc1ccnc2nc(C(=O)OCCOc3cccc(Br)c3)nn12 — lower, -27.9%
- COc1ccc(NC(=O)CCN2CC(C)OC(C)C2)c(OC)c1.Cl (centres unmarked) — higher, 13.2%
- CCOc1cc(/C=N/n2c(COc3ccccc3)n[nH]c2=S)ccc1O — higher, 24.4%
